# In all, about 2,400 compounds went through this assay and about 1,800 (75%) were called active.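 Rule for the calls: active = inhibition above the primary screen limit, the mean inhibition of all tested compounds plus 3 SD (cut at about 25% in these data); inactive = the rest.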 The set was probably picked from earlier hits. Only a sample is shown.
# Tested on: tRNA 2'-phosphotransferase TPT1 [Candida albicans SC5314]
# Experiment: Candida albicans TPT1 inhibitors, confirmation, biochemical, fluorescence polarization, triplicate (AID 2149)
# Settings: recombinant caTPT1, fluorescence polarization, RNase T1 coupled; at 5 µM; hits give high values
row,Compound,inhibition
1,CC(C)n1c(=O)c(C=Nc2ccc(Br)cc2)c(O)n(Cc2ccco2)c1=O,17.1% (inactive)
2,CC/C(=N\NC(=O)c1ccccc1O)c1c(O)n(Cc2ccccc2)c(=O)[nH]c1=O,21.9% (inactive)
3,O=C1CC(=O)N(Cc2ccccc2)C(=O)N1CCCCCCN1C(=O)CC(=O)N(Cc2ccccc2)C1=O,25.7% (active)
4,CCCCC(=O)N/N=C/c1c(O)n(CC)c(=S)n(CC)c1=O,98.8% (active)
5,COc1ccccc1N=Nc1c(O)[nH]c(=S)[nH]c1=O,64.9% (active)
6,O=C1NC(=O)N(Cc2ccco2)C(=O)/C1=C\c1cccn1CCOc1ccccc1,6.57% (inactive)
7,O=C1NC(=O)N(Cc2ccco2)C(=O)/C1=C\c1ccc(-c2ccc(F)cc2)o1,11.4% (inactive)
8,COc1ccc(N2C(=O)/C(=C/c3ccco3)C(=O)NC2=S)cc1,27.9% (active)
9,CCN1C(=O)C(=Cc2c(C)n(CC(=O)NCC3CCCO3)c3ccccc23)C(=O)N(CC)C1=S (centres undefined),18.6% (inactive)

# From PubChem BioAssay AID2149 (The Scripps Research Institute Molecular Screening Center, 2009)
